Results from ChEMBL document CHEMBL4513216, “Probing the Open Global Health Chemical Diversity Library for Multistage-Active Starting Points for Next-Generation Antimalarials” (ACS Infect Dis, 2020).
Out of some 65,000 compounds screened, about 2,100 (3.2%) showed an effect of 50% or more. The median lay at about -52%. The list comes from a sample in which strong results are over-represented; it also holds similar structures and randomly drawn compounds.

system: Plasmodium falciparum; assay: Screen against P. falciparum Asexual Blood Stage (ABS), at 5uM; type: functional, Dd2; settings: tested at 5 uM

| SMILES | INHIBITION [%] |
| --- | --- |
| Cc1cc(C)n(C2CN(CC(=O)N(C)Cc3cnn(C)c3)C2)n1 | -98.1 |
| CCn1ncc(CN2C[C@@H]3CCCN3C[C@@H]2CCSC)c1C | -116 |
| COc1ccc(CN2C[C@H]3CC[C@@H](C2)N(Cc2snnc2C)C3)cc1 | -6.34 |
| CCc1nc(CNc2cc(C)nc(-c3cccnc3)n2)cs1 | -19.9 |
| COCCOc1ccc(C(=O)N[C@@H]2CNCCC[C@H]2O)cc1 | -9.34 |
| Cc1nc(CNC(=O)Nc2ccc(N(C)C)nc2)sc1C | -121 |
| CCCN1CCC(c2nc3ccc(NCc4ccccc4)cn3n2)CC1 | -1.75 |
| CC(C(=O)N1CCc2sccc2C1)N1CCCN(C2CC2)CC1 (centres undefined) | 22.7 |
| OCc1ccccc1CNCC1CNc2ccnn2C1 (centres undefined) | 2.15 |
| CSCc1noc(CNS(=O)(=O)c2cccc(C(=O)NC3CC3)c2)n1 | -45.3 |
| Nc1ncc(-c2ccc(F)cc2)c(C2CCCNC2)n1 (centres undefined) | 50.3 |
| O=C(NCCn1ccnc1)N1CCCC1c1ccc2c(c1)OCCO2 (centres undefined) | 51.2 |
| Cc1cccc(-c2nccnc2C2CCN(C)CC2)c1C | 54.2 |
| CC1CCN(C(=O)C2CCN(c3ccc(Cl)cc3C#N)CC2)CC1 | 60.5 |
| CCN(CC)c1nc2ccsc2c(=O)n1CCC(=O)NC1CCCC1 | -39.2 |
| Cc1cc(-n2cccn2)ccc1CN1C[C@@H](CN(C)C)[C@@H](CO)C1 | 51.7 |
| Cc1nc(CN2C[C@@H](NS(=O)(=O)N(C)C)[C@H](C(C)C)C2)cs1 | 19.1 |
| CCCN1CCCn2c(nc(CNC(=O)c3nccn3C)cc2=O)C1 | -91.8 |
| Cc1cccc2c(CCNC(=O)[C@H](N)c3ccccc3)c[nH]c12 | 61.2 |
| COc1ccc2c(c1)C(=O)NC1(CC2)CCN(Cc2ccccn2)C1 (centres undefined) | -30.5 |
| CO[C@H]1CCN(S(=O)(=O)c2cn(C)cn2)[C@H]1Cc1cccnc1 | -8.09 |
| Cc1cc(C)c(C(=O)N2CCCC(O)(CN3CCCC3)C2)cc1C (centres undefined) | -30.5 |

| SMILES | INHIBITION [%] |
| --- | --- |
| CCOc1ccc(C(=O)CCC(=O)N(C)Cc2nc(C)c[nH]2)cc1C | -27.6 |
| COCCCC1CCCN(Cc2c(C)ccc3ncccc23)C1 (centres undefined) | 37.2 |
| CCOC[C@]12COC[C@H]1CN(Cc1cccc(OC)c1)C2 | 3.19 |
| CC(CNC1CCN(c2ccccn2)CC1)Oc1ccc(F)cc1 (centres undefined) | 49.1 |
| COCCn1cnc2ccc(NC(=O)C3CC3)cc2c1=O | -76 |
| Cn1ncc2c(NC3CCCN(C(=O)C4CC4)C3)nc(C(C)(C)C)nc21 (centres undefined) | -74 |
| CCN1CCCC(O)(CN(C)Cc2ccc(C)o2)C1 (centres undefined) | 20.1 |
| CS(=O)(=O)N1CC2(CCN(C(=O)c3ccncc3)CC2)c2ccccc21 | -67.5 |
| CCCc1nc2c(c(C)c(C)n2Cc2cccnc2)c(N)c1CC | 65 |
| COc1ccc(-c2csc3c2c(N)nc(=O)n3CCCN(C)C)cc1 | 54.2 |
| CN1C(Cn2cccn2)C[C@@H]2CN(Cc3nccs3)CC[C@@H]21 (some centres undefined) | -108 |
| CNc1nc(CNC(=O)Nc2cccc(CSC)c2)cs1 | 28.7 |
| c1cc(CNCC2CNc3ccnn3C2)cc(OC2CCCC2)n1 (centres undefined) | -58.6 |
| CCOc1ncccc1CNCc1c(C(C)C)nn(C)c1N(C)C | -7.19 |
| CN1C(=O)c2cccc(NC(=O)c3cccc(S(C)(=O)=O)c3)c2C1=O | -15.8 |
| COc1cccc(CCC(=O)N2CCC[C@@H](N)[C@@H]2c2ccccc2F)c1 | 68 |
| O=C(NC1CCC1)[C@@H]1CCO[C@@H]2CCN(CCc3ccccc3)C[C@H]21 | 36.5 |
| Cc1cc(S(=O)(=O)N2CC[C@@H](O)C2)c(Cl)cc1F | -123 |
| c1cc(CNCc2cccc3c2OCCCO3)cc(Cn2cncn2)c1 | 48.9 |
| CN(C)C(=O)N1C[C@H]2CC[C@@H](C1)N(C/C=C/c1ccc(F)cc1)C2 | 57.8 |
| CC1=C[C@@H](CC#N)[C@H](C(C)C)C[C@H]1CC(=O)N1CCN(C)CC1 | 44.5 |
| CCN1CCN(S(=O)(=O)c2cc(C)c(C)cc2Br)CC1 | 28.4 |

| SMILES | INHIBITION [%] |
| --- | --- |
| Cn1ccc(C(=O)NCc2cccc(NC(=O)C3CCC3)c2)cc1=O | -218 |
| COc1ccc(CN2C[C@@H](CN(C)C)[C@@H](CO)C2)cc1CN1CCCC1 | -71 |
| CN(C)C(=O)COc1ccccc1CN1CCCC2(C1)CN(C)C(=O)O2 (centres undefined) | -37.9 |
| Cn1cc(NC(=O)N2CCC(OCc3ccccc3)CC2)ccc1=O | 43.6 |
| Cc1nc(C2(O)CCCNCC2)sc1CCOc1ccccc1 (centres undefined) | -48.5 |
| Cc1cnn(CCNCC(O)COc2ccc(Cl)cc2Cl)c1 (centres undefined) | 20.2 |
| Cc1ccccc1CN(C)CC(O)COCc1ccccc1Cl (centres undefined) | 68.9 |
| CCn1cc2c(n1)CN(Cc1sccc1C)CC2COCC1CC1 (centres undefined) | -6.58 |
| COc1cccc(C(=O)N2CC[C@@H]3[C@H](CC2)N(C)CCS3(=O)=O)c1 | -72.7 |
| Cc1nc(C)n(CC2CCCN(CC(=O)Nc3ccncc3)C2)n1 (centres undefined) | 60.6 |
| Cc1ccc(N2CCCC(NCc3nnc(-c4ccco4)o3)C2)nn1 (centres undefined) | 50.3 |
| Cc1ccc(OCc2nnc(SCC3CCCN(C)C3)o2)cc1 (centres undefined) | 29.8 |
| c1nn(C2CCCCC2)cc1-c1cncn1CCCN1CCCCC1 | 62.1 |
| COCCN1C[C@@H]2[C@@H](OC)CCN(Cc3ccsc3)[C@@H]2C1 | 66.7 |
| Cc1nc(C2(O)CCCNCC2)sc1CCOc1ccccc1Cl (centres undefined) | 54.5 |
| Cc1ccc(NC2CCN(C(=O)Cn3nc(C)cc3C)CC2)nn1 | -1.51 |
| OCCN1CCC2(CCc3cc(-c4ccoc4)ccc32)CC1 | 61.2 |
| Cc1ccccc1NC(=O)N1CCN(Cc2noc(C3CC3)n2)CC1 | -69.4 |
| O=C(CC1CN(Cc2ccccc2)CCO1)NCCN1CCOCC1 (centres undefined) | -108 |
| CC(NC(=O)Cn1cc(-c2ccccc2)cn1)C1CC1 (centres undefined) | -158 |
| COc1ccc(CNC(C)c2ccc(Cl)c(Cl)c2)c(OC)c1OC (centres undefined) | 66 |
| CCOCC(=O)N1CCC(C2CCN(Cc3ccc(Cl)cc3)C2)CC1 (centres undefined) | 0.245 |

| SMILES | INHIBITION [%] |
| --- | --- |
| CC(=O)N1N=C(COc2ccc3c(c2)OCO3)OC1c1cccc(Cl)c1 (centres undefined) | -125 |
| COc1cc(Oc2ccc(C(F)(F)F)cn2)ccc1CN1CCCC1 | 30.2 |
| Cc1noc(C2CCN(C(=O)c3ccc(NC4CC4)nc3)CC2)n1 | -9.68 |
| Cc1cc(C)n(C2CN(Cc3ccccn3)C2)n1 | -90.2 |
| COCC(Nc1ncnc2c1CCNCC2)c1ccccn1 (centres undefined) | -66.2 |
| COC(=O)CC1CCCCN1CC(=O)Nc1ccc(F)cc1Cl (centres undefined) | -174 |
| Cc1ncc(CN2CCOCC2)c2cc(C(=O)c3ccc(Br)cc3)oc12 | -2.54 |
| COc1ccc([C@@H]2CN(Cc3cccnc3N)C[C@H]2N(C)C)cc1 | 53.9 |
| CC(NCc1cccnc1)c1ccc(OCC(=O)NC2CC2)cc1 (centres undefined) | -107 |
| CS(=O)(=O)NCC1CCCCN1Cc1ccccc1C#N (centres undefined) | -34.1 |
| CSc1ccc(C(CN)N2CCc3sccc3C2)cc1 (centres undefined) | 9.08 |
| CN(CCc1ccccc1)Cc1c(C2CCNCC2)[nH]c2ncccc12 | 54.6 |
| COc1cccc(CC(=O)N2CCCC2c2nc(C)c(C)c(O)n2)c1 (centres undefined) | -102 |
| CCn1cc2c(n1)CN(Cc1cnn(C)c1)CC2COCC1CC1 (centres undefined) | -28.3 |
| CN1C(=O)CC(c2ccccc2)C12CCN(CC1CC1)CC2 (centres undefined) | 16.7 |
| Cc1ccc(-c2noc(CN3CCn4c(nnc4C4CC4)C3)n2)cc1 | -44.9 |
| OC1(CN2CCC(Oc3cccnc3)CC2)CNCCOC1 (centres undefined) | -73.6 |
| Cc1ncnc(N2CCCN(c3nc4ccccc4s3)CC2)c1C | -442 |
| CCC(C)(COc1ncccc1Cl)NCC(=O)NC1CCCCC1 (centres undefined) | -85.6 |
| CCn1cnnc1CNC(=O)N1CCN(c2ccccc2OC)CC1 | -69.5 |
| O=C(c1ccsc1)N1C[C@H]2CCC[C@@]2(COCc2cccnc2)C1 | -29.9 |
| CNc1nc(C2CCN(C(=O)CC3CCCC3)C2)nc2c1CN(C)CC2 (centres undefined) | -4.57 |

| SMILES | INHIBITION [%] |
| --- | --- |
| Cc1cnn(CC(C)NCc2ccc(OCC(N)=O)cc2)c1 (centres undefined) | -49.9 |
| CCc1ccc(C(=O)N2CCC(Nc3ccc(C)nn3)CC2)o1 | -100 |
| Cc1cccn2cc(CN3CCCC(c4ccn[nH]4)C3)nc12 (centres undefined) | -34 |
| CO[C@@H]1CCN(S(=O)(=O)c2cccs2)[C@H]1Cc1cccnc1 | -8.97 |
| COc1cc(Cl)c(CN2CCC(C(N)=O)C2)cc1Cl (centres undefined) | 7.24 |
| Cc1cccc(CN2CCc3nnc(Cn4cccc4)n3CC2)n1 | 57.5 |
| CC(C)NC(=O)C1(CC2CC(c3ccc(F)cc3)=NO2)CCNCC1 (centres undefined) | -90.4 |
| Cc1cc(C(=O)N[C@H]2CN(CCC(N)=O)C[C@@H]2C2CC2)sc1C | -43.8 |
| CC(C)c1nc(N2CCC(N3CCSCC3)CC2)c2cnn(C)c2n1 | -57 |
| COc1ccccc1-c1ncc(CN2C[C@H](O)[C@@H](N3CCCC3)C2)s1 | 16.5 |
| OC(CN1CCN(CC2CCCCC2)CC1)c1ccccc1 (centres undefined) | 3.94 |
| Cc1ccc(S(=O)(=O)N2CCCCC(N3CCN(C)CC3)C2)cc1F (centres undefined) | 39.6 |
| Cc1nc(NCC2CC2)nc2c1COCC21CCN(S(=O)(=O)C2CC2)C1 (centres undefined) | 12.5 |
| COc1ccc(C[C@H]2CN(c3nnc(C)s3)CC[C@@H]2OC)cc1 | -16 |
| CCN1CCCC(O)(CN(C)Cc2ccccc2F)C1 (centres undefined) | 57.5 |
| COc1ccc2c(c1)OCC(CNc1cc(N)nc(SC)n1)C2 (centres undefined) | -50.7 |
| Cc1cc(N2CCC3(CCCN(CCO)C3=O)C2)nc2ccccc12 (centres undefined) | 19.1 |
| Cn1nc(COc2cccnc2)c2c1CCN(c1cnccn1)C2 | -72.3 |
| O[C@H]1CC[C@@H](Cc2cc(-c3ccccn3)on2)O[C@@H]1CNCC1CC1 | -70.3 |
| Cn1nc(C(=O)NCc2cccnc2)c2c1CCS(=O)(=O)C2 | -148 |
| Cc1[nH]ncc1C(=O)N1CCCN(Cc2nccn2C(C)C)CC1 | 11.1 |
